The supplement of paper PMC10849652
About 8,800 targets were measured; listed, in parts, are those with a hit and a random draw of the rest. About 0.5% of all pairs of compound and target were hits.

How the values were obtained:
Assay in all cases: log2 fold change, soluble protein after heating vs DMSO (PISA); higher = thermal stabilisation; K562 lysate, 10 uM; active = over 0.2 and 3.5 SD of the protein, either way, in both replicates (recomputed)
erlotinib = compound: C#Cc1cccc(Nc2ncnc3cc(OCCOC)c(OCCOC)cc23)c1 [erlotinib]
How it was run: (§1)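 Following dounce homogenisation of K562 pellets in PBS pH 7.4 with 1 mM MgCl2, crude extract at 1 mg/mL protein was incubated for 30 min with 10 μM compound. Aliquots were then heated for 3 min over 48°C-58°C and pooled, NP-40 was added to 0.5% at 4°C, and soluble protein was recovered as the supernatant at 21,000xg for 90 min. Channel-sum-equalised TMTpro 16plex LC-MS/MS quantified this protein. Each value, from duplicates, is a log-two fold change in thermal stability relative to solvent controls.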

[1] = compound: C/C(=N\NC(=O)C1=CC(=CC=C1)S(=O)(=O)N2CCOCC2)/C3=C(C=CC(=C3)Cl)O
How it was run: as §1

[2] = compound: C1=CC(=CC=C1C2=NC3=C(N2)C=C(C=C3)C(=O)N)OC4=CC=C(C=C4)Cl
How it was run: as §1

[3] = compound: C1=CC2=C(C=CC(=C2)/C=C\3/C(=O)NC(=NCC4=CC=CS4)S3)N=C1
How it was run: as §1

[4] = compound: C1=CC2=NC=CN=C2C=C1/C=C/3\C(=O)NC(=O)S3
How it was run: as §1

[5] = compound: C1=CC=C(C=C1)C2=NC(=C(N2)C3=CC=NC=C3)C4=CC(=C(C=C4)Cl)O
How it was run: as §1

[6] = compound: C1=CC=C2C(=C1)C3=NNC4=CC=CC(=C43)C2=O
How it was run: as §1

[7] = compound: C1CCN(C1)C(=O)NC2=CC=CC(=C2)NC3=NC=C(C(=N3)NCCC4=CN=CN4)Br
How it was run: as §1

[8] = compound: C1CN(CCC1(CC2=CC=C(C=C2)Cl)N)C3=NC=NC4=C3C=CN4
How it was run: as §1

IRAK-1-4 Inhibitor I = compound: C1COCCN1CCN2C3=CC=CC=C3N=C2NC(=O)C4=CC(=CC=C4)[N+](=O)[O-] [IRAK-1-4 Inhibitor I]
How it was run: as §1

ibrutinib = compound: C=CC(=O)N1CCC[C@@H](n2nc(-c3ccc(Oc4ccccc4)cc3)c3c(N)ncnc32)C1 [ibrutinib]
How it was run: as §1

[9] = compound: CC(=O)c1cnc2ccc(-c3cc(Cl)c(O)c(Cl)c3)nc2c1N[C@H]1CC[C@H](CN(C)C)CC1
How it was run: as §1

ralimetinib = compound: CC(C)(C)Cn1c(N)nc2ccc(-c3[nH]c(C(C)(C)C)nc3-c3ccc(F)cc3)nc21 [ralimetinib]
How it was run: as §1

[10] = compound: CC(C)(O)CC(=O)NCCn1ccc2ncnc(Nc3ccc(Oc4cccc(C(F)(F)F)c4)c(Cl)c3)c21
How it was run: as §1

[11] = compound: CC(C)C1=C2N=C(C=C(N2N=C1)NCC3=CC=CC=C3)NCCCCCCN
How it was run: as §1

[12] = compound: CC1=C(C(CC(=O)N1)C2=CC=C(C=C2)C(F)(F)F)C(=O)NC3=C(C=C4C(=C3)C=NN4)F
How it was run: as §1

[13] = compound: CC1=C(C2=C(C=C1)C(=O)C3=CC=CC=C3N2CCCN)C
How it was run: as §1

[14] = compound: CC1=C(C=C(C=C1)NC(=O)C2=CC(=CC=C2)C(C)(C)C#N)NC3=CC4=C(C=C3)N=CN(C4=O)C
How it was run: as §1

[15] = compound: CC1=C(C=C(C=C1)NC(=O)C2=CC(=CC=C2)N(C)C)NC(=O)C3=CC=C(C=C3)O
How it was run: as §1

[16] = compound: CC1=CC=C(C=C1)SC2=C3C=C(SC3=CN=C2)C(=O)N
How it was run: as §1

Measured: log2 fold change

HNRNPD isoform 3 (UniProt Q14103)
Chain of UniProt Q14103 (Q14103 whole entry, looked up): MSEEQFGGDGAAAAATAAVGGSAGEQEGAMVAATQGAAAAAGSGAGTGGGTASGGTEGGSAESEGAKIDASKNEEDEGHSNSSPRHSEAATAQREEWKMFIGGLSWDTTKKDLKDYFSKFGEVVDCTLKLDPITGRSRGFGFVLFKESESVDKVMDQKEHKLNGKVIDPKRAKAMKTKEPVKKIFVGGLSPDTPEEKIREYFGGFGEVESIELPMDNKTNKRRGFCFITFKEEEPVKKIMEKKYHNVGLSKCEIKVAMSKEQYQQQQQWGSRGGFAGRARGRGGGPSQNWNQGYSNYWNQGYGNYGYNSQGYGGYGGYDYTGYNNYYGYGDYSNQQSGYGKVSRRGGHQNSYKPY
inactive: erlotinib -0.056 | [1] -0.133 | [2] -0.1 | [3] -0.181 | [4] -0.036 | [5] -0.11 | [6] 0.021 | [7] 0.108 | [8] -0.043 | IRAK-1-4 Inhibitor I -0.057 | ibrutinib -0.081 | [9] -0.065 | ralimetinib -0.046 | [10] 0.104 | [11] -0.026 | [12] -0.096 | [13] -0.052 | [14] 0 | [15] 0.036 | [16] -0.007

GSTM2 (UniProt P28161)
Chain of UniProt P28161 (P28161 whole entry, looked up): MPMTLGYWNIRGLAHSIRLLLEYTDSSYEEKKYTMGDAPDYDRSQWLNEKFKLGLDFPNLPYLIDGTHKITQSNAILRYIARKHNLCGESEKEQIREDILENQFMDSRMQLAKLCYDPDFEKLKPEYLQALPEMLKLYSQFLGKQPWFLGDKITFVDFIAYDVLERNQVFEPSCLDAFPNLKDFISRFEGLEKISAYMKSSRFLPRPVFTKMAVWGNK
inactive: erlotinib -0.083 | [1] 0.041 | [2] -0.038 | [3] -0.007 | [4] 0.079 | [5] -0.008 | [6] -0.012 | [7] -0.021 | [8] -0.054 | IRAK-1-4 Inhibitor I 0.037 | ibrutinib 0.081 | [9] 0.009 | ralimetinib -0.006 | [10] -0.067 | [11] -0.021 | [12] -0.119 | [13] -0.033 | [15] 0.004 | [16] -0.021

HDGFL2 isoform 2 (UniProt Q7Z4V5)
Chain of UniProt Q7Z4V5 (Q7Z4V5 whole entry, looked up): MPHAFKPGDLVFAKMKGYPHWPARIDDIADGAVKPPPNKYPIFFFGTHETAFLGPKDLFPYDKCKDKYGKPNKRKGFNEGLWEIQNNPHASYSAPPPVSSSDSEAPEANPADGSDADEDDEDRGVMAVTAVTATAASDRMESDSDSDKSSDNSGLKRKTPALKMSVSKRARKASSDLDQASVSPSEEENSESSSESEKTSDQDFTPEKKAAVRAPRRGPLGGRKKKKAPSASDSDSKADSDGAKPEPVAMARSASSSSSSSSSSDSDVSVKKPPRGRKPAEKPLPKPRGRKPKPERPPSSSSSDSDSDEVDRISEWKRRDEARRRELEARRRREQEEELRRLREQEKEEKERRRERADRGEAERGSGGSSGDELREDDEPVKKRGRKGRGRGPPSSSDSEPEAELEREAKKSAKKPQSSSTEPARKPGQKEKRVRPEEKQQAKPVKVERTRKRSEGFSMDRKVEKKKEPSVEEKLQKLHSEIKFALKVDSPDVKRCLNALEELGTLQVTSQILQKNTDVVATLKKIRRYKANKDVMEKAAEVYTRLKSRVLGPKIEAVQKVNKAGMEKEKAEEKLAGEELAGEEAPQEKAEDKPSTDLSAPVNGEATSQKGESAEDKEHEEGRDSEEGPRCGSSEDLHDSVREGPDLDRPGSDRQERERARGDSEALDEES
inactive: erlotinib -0.008 | [1] -0.028 | [2] 0.032 | [3] -0.008 | [4] -0.03 | [5] 0.027 | [6] 0.01 | [7] 0 | [8] 0.021 | IRAK-1-4 Inhibitor I 0 | ibrutinib -0.033 | [9] -0.002 | ralimetinib -0.01 | [10] -0.049 | [11] 0.011 | [12] -0.015 | [13] -0.026 | [14] 0.022 | [15] 0.021 | [16] -0.044

HAUS4 (UniProt Q9H6D7)
Chain of UniProt Q9H6D7 (Q9H6D7 whole entry, looked up): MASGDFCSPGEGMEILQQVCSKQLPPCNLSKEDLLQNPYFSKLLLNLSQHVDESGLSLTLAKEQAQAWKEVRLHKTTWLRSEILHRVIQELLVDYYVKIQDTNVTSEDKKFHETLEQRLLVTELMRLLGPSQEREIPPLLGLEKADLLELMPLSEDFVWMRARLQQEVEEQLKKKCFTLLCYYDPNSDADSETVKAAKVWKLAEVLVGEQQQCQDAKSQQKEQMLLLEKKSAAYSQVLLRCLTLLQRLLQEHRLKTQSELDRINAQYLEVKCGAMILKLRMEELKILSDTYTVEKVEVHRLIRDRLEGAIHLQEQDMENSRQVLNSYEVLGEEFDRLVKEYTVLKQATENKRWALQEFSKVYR
inactive: erlotinib 0.012 | [1] -0.029 | [2] -0.036 | [3] 0.064 | [4] -0.003 | [5] 0.015 | [6] -0.015 | [7] -0.025 | [8] -0.007 | IRAK-1-4 Inhibitor I -0.016 | ibrutinib 0.04 | [9] -0.033 | ralimetinib 0.003 | [10] 0.01 | [11] -0.004 | [12] 0.006 | [13] -0.016 | [14] -0.008 | [15] 0.057 | [16] -0.01

IGF2BP3 (UniProt O00425)
Chain of UniProt O00425 (O00425 whole entry, looked up): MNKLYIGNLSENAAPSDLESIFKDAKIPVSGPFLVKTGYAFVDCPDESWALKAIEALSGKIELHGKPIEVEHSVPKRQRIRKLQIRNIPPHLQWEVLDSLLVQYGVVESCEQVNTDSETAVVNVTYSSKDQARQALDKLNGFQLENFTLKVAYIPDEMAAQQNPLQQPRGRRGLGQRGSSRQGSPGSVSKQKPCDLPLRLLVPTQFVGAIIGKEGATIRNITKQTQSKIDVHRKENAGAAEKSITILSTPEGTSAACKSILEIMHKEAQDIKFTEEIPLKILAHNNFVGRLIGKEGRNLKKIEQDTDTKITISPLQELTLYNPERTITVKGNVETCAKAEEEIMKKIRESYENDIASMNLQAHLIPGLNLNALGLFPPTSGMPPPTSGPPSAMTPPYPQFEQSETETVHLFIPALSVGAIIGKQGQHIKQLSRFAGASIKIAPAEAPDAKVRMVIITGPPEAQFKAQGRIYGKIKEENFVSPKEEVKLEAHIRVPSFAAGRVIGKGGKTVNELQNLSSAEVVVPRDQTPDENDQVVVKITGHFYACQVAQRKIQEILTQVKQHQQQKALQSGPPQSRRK
inactive: erlotinib 0.04 | [1] 0.023 | [2] -0.007 | [3] 0.003 | [4] 0.005 | [5] 0.024 | [6] -0.067 | [7] 0.026 | [8] 0 | IRAK-1-4 Inhibitor I -0.018 | ibrutinib 0.006 | [9] -0.019 | ralimetinib -0.012 | [10] 0.011 | [11] 0.024 | [12] -0.009 | [13] 0.011 | [14] -0.047 | [15] 0.007 | [16] 0.021

GMPS (UniProt P49915)
Chain of UniProt P49915 (P49915 whole entry, looked up): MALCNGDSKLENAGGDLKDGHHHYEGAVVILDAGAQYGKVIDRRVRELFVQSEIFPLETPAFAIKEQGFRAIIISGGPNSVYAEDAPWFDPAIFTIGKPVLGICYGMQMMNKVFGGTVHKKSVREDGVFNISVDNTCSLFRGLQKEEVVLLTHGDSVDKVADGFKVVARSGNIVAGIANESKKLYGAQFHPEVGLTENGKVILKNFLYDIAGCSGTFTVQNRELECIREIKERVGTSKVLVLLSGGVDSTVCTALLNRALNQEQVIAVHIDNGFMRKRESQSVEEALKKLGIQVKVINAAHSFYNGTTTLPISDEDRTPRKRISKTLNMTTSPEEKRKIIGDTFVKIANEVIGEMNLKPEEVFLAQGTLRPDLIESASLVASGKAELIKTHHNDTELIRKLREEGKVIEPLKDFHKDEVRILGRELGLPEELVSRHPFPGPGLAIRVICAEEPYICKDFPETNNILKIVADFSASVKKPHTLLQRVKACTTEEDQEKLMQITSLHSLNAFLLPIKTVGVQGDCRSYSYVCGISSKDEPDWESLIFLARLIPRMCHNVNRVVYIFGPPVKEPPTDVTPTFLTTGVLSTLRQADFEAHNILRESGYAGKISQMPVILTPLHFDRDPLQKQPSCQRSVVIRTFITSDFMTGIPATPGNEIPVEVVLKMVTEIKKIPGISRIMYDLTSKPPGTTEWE
inactive: erlotinib 0.014 | [1] -0.025 | [2] 0.004 | [3] 0.029 | [4] -0.013 | [5] -0.007 | [6] -0.009 | [7] -0.003 | [8] 0.017 | IRAK-1-4 Inhibitor I -0.004 | ibrutinib -0.034 | [9] 0.003 | ralimetinib 0.009 | [10] 0.013 | [11] 0.006 | [12] -0.032 | [13] 0.025 | [14] -0.024 | [15] 0.015 | [16] 0.02

HAUS6 (UniProt Q7Z4H7)
Chain of UniProt Q7Z4H7 (Q7Z4H7 whole entry, looked up): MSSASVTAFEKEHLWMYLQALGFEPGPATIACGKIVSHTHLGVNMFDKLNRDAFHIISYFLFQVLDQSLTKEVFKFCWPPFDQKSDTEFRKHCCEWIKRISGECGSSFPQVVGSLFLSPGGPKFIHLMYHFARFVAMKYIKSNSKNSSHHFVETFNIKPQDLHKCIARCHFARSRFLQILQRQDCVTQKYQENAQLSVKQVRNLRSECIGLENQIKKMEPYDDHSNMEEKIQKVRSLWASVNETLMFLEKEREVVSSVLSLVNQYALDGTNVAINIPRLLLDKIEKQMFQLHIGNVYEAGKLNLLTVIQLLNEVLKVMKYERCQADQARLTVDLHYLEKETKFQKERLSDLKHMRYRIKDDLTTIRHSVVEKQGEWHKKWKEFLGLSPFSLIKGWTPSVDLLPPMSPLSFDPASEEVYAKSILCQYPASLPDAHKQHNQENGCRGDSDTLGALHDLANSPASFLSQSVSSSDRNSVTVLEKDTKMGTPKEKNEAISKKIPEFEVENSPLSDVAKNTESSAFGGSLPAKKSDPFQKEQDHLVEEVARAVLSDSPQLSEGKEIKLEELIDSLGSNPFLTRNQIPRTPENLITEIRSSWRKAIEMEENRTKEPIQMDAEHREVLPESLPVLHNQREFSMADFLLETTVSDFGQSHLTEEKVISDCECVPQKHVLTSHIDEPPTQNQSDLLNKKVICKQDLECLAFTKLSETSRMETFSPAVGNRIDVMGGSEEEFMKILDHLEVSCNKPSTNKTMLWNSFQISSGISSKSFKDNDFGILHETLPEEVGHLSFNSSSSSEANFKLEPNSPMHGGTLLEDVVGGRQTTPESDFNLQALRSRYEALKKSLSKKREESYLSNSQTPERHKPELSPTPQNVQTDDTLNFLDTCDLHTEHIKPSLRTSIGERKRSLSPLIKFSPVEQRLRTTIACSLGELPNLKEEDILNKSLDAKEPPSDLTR
inactive: erlotinib 0.031 | [1] 0.102 | [2] -0.038 | [3] -0.035 | [4] -0.008 | [5] 0.019 | [6] 0.024 | [7] -0.015 | [8] 0.039 | IRAK-1-4 Inhibitor I 0.017 | ibrutinib 0.025 | [9] -0.054 | ralimetinib 0.027 | [10] -0.003 | [11] -0.015 | [12] 0.029 | [13] 0.01 | [14] -0.008 | [15] 0.073 | [16] 0.078
